Screening results as filed in PubChem.
PLAP activator: activates human placental alkaline phosphatase; P05187; purified PLAP enzyme, luminescent substrate read-out; active compounds read high; activation fold at 20 µM; 96,000 tested, 1.2% active; in the data active = activation fold above about 2
Cav32 inh: blocks human Cav3.2 T-type calcium channel; O95180; Cav3.2-expressing cells, Fluo-4 calcium fluorescence FDSS; active compounds read low; B-score at 10 µM; 100,000 tested, 4% active; AID 449739;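 active = single-dose well whose peak fluorescence ratio is a statistical outlier from its plate by either plate-standardised score or position-corrected B-score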
Her2 expr inh: lowers expression of human Her2 kinase. P04626. 65,000 tested, 0.69% active. SKBR-3 HER2 protein level, AlphaScreen, 18-24 h; active compounds read low. AID 645. HER2 level % of control, % at 10 µM;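 active = HER2 level under 5% of the carrier-only control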;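 also: 100% = DMSO carrier and 0% = 500 nM PU-H71 HSP90 inhibitor; lower value means stronger loss of Her2 protein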
M1 antagonist: M1 muscarinic receptor (rat) antagonism. P08482. CHO-M1 cells, Fluo-4 calcium, ACh EC80 antagonist mode; active compounds read low. B-score at 10 µM. 64,000 tested, 3.4% active;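 active = calcium fluorescence response, raw or row-and-column corrected B-score, differing from the plate sample mean either way at a set confidence level, mostly lower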
Target sequence (P08482 whole entry, looked up): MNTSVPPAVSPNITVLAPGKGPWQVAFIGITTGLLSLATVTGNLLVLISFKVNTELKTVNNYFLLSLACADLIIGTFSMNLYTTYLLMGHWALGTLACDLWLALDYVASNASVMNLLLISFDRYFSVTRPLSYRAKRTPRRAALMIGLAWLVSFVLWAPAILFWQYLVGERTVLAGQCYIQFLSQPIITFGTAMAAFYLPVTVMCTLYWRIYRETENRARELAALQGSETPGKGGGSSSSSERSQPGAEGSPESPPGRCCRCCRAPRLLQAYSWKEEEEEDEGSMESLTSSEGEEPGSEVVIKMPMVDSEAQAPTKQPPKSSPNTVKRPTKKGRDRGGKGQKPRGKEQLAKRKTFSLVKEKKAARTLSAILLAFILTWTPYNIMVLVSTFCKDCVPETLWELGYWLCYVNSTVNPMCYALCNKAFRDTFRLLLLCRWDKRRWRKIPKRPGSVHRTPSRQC
M1 ag: M1 muscarinic receptor agonism | CHO-M1 cells, Fluo-4 calcium fluorescence, agonist mode; active compounds read high | B-score at 10 µM | 64,000 tested, 3% active;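 active = fluorescence rise, raw or as B-score row- and column-corrected plate score, outside the 99.7% band of its plate's samples, either direction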
Starred values were filed as active, the others as inactive. Compounds with a hit are over-represented: about 7.9% of the library has one in this group of screens.

Results for CCN(CC)S(=O)(=O)c1ccc2c(c1)nc(CCC(=O)Nc1ccccc1Cc1ccccc1)n2CC ?
PLAP activator: 1.6; Cav32 inh: -4.4*

What do the screens show for `CCNc1nc(NC(C)C)nc(N(C#N)CCOc2ccccc2)n1`?
PLAP activator: 1.1; Cav32 inh: -5*

How did c1cncc(-c2nnc(C3CCCCC3)o2)c1 do in these assays?
PLAP activator: 0.8; Cav32 inh: 1.1; Her2 expr inh: 98; M1 antagonist: 0.013; M1 ag: -0.58

What do the screens show for `COc1ccc(NC(=O)N2Cc3ccccc3CC2C(=O)NC(C)(C)C)cc1` (stereo not given)?
PLAP activator: 0.9; Cav32 inh: 0.66

What do the screens show for `Cc1c(-n2cc(C(=O)c3cc(Br)ccc3O)cc(C#N)c2=O)c(=O)n(-c2ccccc2)n1C`?
PLAP activator: 1.2; Cav32 inh: -0.039

Results for CCOc1ccc2nc(Nc3nc4c(c(=O)[nH]3)CCC4)nc(C)c2c1 ?
Her2 expr inh: 100; M1 antagonist: 0.24; M1 ag: 0.29

What do the screens show for `COc1ccc(N2CCN(C(=O)CCCn3c(=O)[nH]c4cc(Cl)ccc4c3=O)CC2)cc1`?
PLAP activator: 2*; Cav32 inh: 1.4

How did Cc1cc(C)n(C(=O)c2cc3c(s2)CCCC3)n1 do in these assays?
PLAP activator: 1.2; Cav32 inh: -0.044

What do the screens show for `CCOC(=O)CN1C(=O)C(O)(C2CCc3ccccc3C2=O)c2ccccc21` (stereo not given)?
PLAP activator: 1.2; Cav32 inh: -1.8; Her2 expr inh: 145; M1 antagonist: -0.13; M1 ag: -0.014

Results for OC12CCCCC1C(c1ccc3c(c1)OCO3)N(Cc1ccc(F)cc1)CC2 (stereo not given) ?
PLAP activator: 1.5; Cav32 inh: -5.9*; Her2 expr inh: 71; M1 antagonist: -0.1; M1 ag: 0.046

What do the screens show for `COc1ccc2nc(NC(=O)CN(C)S(=O)(=O)c3cccs3)sc2c1`?
PLAP activator: 1.2; Cav32 inh: -1.2

What do the screens show for `CCC(c1nnc(SCC(=O)Nc2ccc(C(=O)Nc3ccccc3OC)cc2)o1)N(C)C` (stereo not given)?
PLAP activator: 2.3*; Cav32 inh: -1.2; Her2 expr inh: 68; M1 antagonist: 0.005; M1 ag: -0.48

What do the screens show for `O=C(CN(c1ccc(Cl)cc1)S(=O)(=O)c1ccccc1)N1CCN(c2ccccc2)CC1`?
PLAP activator: 1.8; Cav32 inh: -8.1*

How did COc1ccc(Oc2cn[nH]c2-c2ccc(O)cc2O)cc1 do in these assays?
PLAP activator: 2.2*; Cav32 inh: -6*; Her2 expr inh: 101; M1 antagonist: 0.53; M1 ag: -0.7

Results for CCOC(=O)Nc1c(C)n(C)n(-c2ccccc2)c1=O ?
PLAP activator: 0.9; Cav32 inh: 0.57; Her2 expr inh: 118; M1 antagonist: -1.3; M1 ag: 1.3

How did O=C(CSc1nnc(-c2ccc(O)cc2)n1Cc1ccco1)N1CCc2ccccc2C1 do in these assays?
PLAP activator: 1.5; Cav32 inh: 0.58; Her2 expr inh: 83; M1 antagonist: 0.14; M1 ag: 1.1

How did O=C(O)C(=O)/C(=C\c1cccc2ccccc12)c1ccc2ccccc2n1 do in these assays?
PLAP activator: 1; Cav32 inh: -5.5*

How did CC(C)(C)c1ccc(-c2nnc(SCCC#N)n2C2CCCC2)cc1 do in these assays?
PLAP activator: 1; Cav32 inh: -4.4*; Her2 expr inh: 85; M1 antagonist: 0.15; M1 ag: 0.038

How did CC(C)CNC(=S)NNC(=O)c1csc2ccccc12 do in these assays?
PLAP activator: 1.4; Cav32 inh: -1

How did CCc1cc(-c2n[nH]c(C)c2Oc2ccc(C(C)C)cc2)c(O)cc1O do in these assays?
PLAP activator: 1.9; Cav32 inh: -0.037

Results for Cc1nn(Cc2ccc(Cl)c(Cl)c2)c(C)c1NC(=O)c1cc(-c2ccco2)on1 ?
Cav32 inh: -5.7*; Her2 expr inh: 71; M1 antagonist: -0.4; M1 ag: 0.0082

What do the screens show for `COC(=O)c1ccc(COC(=O)CCc2nc(-c3ccccc3)c(-c3ccccc3)o2)cc1`?
PLAP activator: 1.3; Cav32 inh: -5.2*

What do the screens show for `CCCCn1c(=O)nc2n(-c3ccccc3)c3ccccc3cc-2c1=O`?
PLAP activator: 1.2; Cav32 inh: -0.027

What do the screens show for `Cc1n[nH]c(C)c1CCc1nc2c3ccccc3nc(SCC(=O)Nc3ccccc3F)n2n1`?
PLAP activator: 2.2*; Cav32 inh: 1

What do the screens show for `O=C(c1ccc(C(=O)N2CCCc3ccccc32)s1)N1CCCc2ccccc21`?
PLAP activator: 1.5; Cav32 inh: -7.8*

How did Cc1cc(NC(=O)CCC(=O)N(CC2CCCO2)C(C(=O)NC2CCCC2)c2ccccc2C)no1 (stereo not given) do in these assays?
Cav32 inh: 0.1; Her2 expr inh: 132; M1 antagonist: 0.73; M1 ag: 0.27

What do the screens show for `CCc1nccn1S(=O)(=O)c1ccc(OC)c(C)c1C`?
PLAP activator: 1.3; Cav32 inh: -3.8*

Results for O=C(Nc1ccc2c(c1)OCCO2)c1ccc(Cl)c(S(=O)(=O)N2CCOCC2)c1 ?
PLAP activator: 1; Cav32 inh: -0.024; Her2 expr inh: 118; M1 antagonist: -0.51; M1 ag: 0.63

Results for CCCc1nc2ccccc2[nH]1 ?
PLAP activator: 1.1; Cav32 inh: 0.58

What do the screens show for `O=C(Nc1ccc(F)cc1)c1cc(S(=O)(=O)Nc2ccc(F)cc2)cs1`?
PLAP activator: 1.1; Cav32 inh: -5.8*

What do the screens show for `CC(=O)C1=C(O)C=C(c2ccco2)CC1c1ccco1` (stereo not given)?
PLAP activator: 0.7; Cav32 inh: -1.9; Her2 expr inh: 76; M1 antagonist: -0.14; M1 ag: 1.5

What do the screens show for `CN(C)S(=O)(=O)Oc1ccsc1C(=O)Nc1ccc(Cl)cc1`?
PLAP activator: 0.8; Cav32 inh: -4.4*

How did COC(=O)C1=C(O)C(C(=O)OC)C(c2ccc(C)cc2)C(C#N)(C#N)C1c1ccc(C)cc1 (stereo not given) do in these assays?
Cav32 inh: -5.6*

Results for COc1ccc(C(c2nnnn2CC2CCCO2)N2CCN(c3cccc(C)c3C)CC2)cc1 (stereo not given) ?
PLAP activator: 1.6; Cav32 inh: -3.7*; Her2 expr inh: 92; M1 antagonist: 0.63; M1 ag: 0.31

How did O=C(Nc1ccc2c(c1)CCC2)c1cccc(S(=O)(=O)N2CCN(c3ccccc3)CC2)c1 do in these assays?
PLAP activator: 1.5; Cav32 inh: -5.7*

Results for COc1ccccc1NC(=O)CN1C(=O)C(C)Oc2ccccc21 (stereo not given) ?
PLAP activator: 1.1; Cav32 inh: -0.011; Her2 expr inh: 86; M1 antagonist: 0.23; M1 ag: -3.4*

Results for O=C(CCn1nc(-c2ccc(Cl)cc2)ccc1=O)N1CCOCC1 ?
PLAP activator: 1; Cav32 inh: 0.43; Her2 expr inh: 104; M1 antagonist: 0.26; M1 ag: -0.28

Results for CCOC(=O)c1c(-c2ccc(C)o2)csc1NC(=O)CSc1nnc(C)s1 ?
PLAP activator: 1.5; Cav32 inh: -6.2*; Her2 expr inh: 71; M1 antagonist: -0.12; M1 ag: 0.41

How did Cc1ccc(NC(=S)NNC(=O)c2c([N+](=O)[O-])c(C)nn2C)cc1 do in these assays?
PLAP activator: 2.5*; Cav32 inh: -0.33

How did COc1ccc(OCC(O)Cn2c(=N)n(Cc3ccccc3)c3ccccc32)cc1 (stereo not given) do in these assays?
PLAP activator: 8; Her2 expr inh: 56; M1 antagonist: 0.49; M1 ag: 0.022

Results for CCCCCc1c(C)nc(N2CCOCC2)[nH]c1=O ?
PLAP activator: 1; Cav32 inh: 0.67; Her2 expr inh: 74; M1 antagonist: 1.6; M1 ag: 1.7
